Assay outcomes (PubChem BioAssay)
CHRM1 agonist = human M1 muscarinic receptor agonists, primary screen, Fluo-8 calcium fluorescence, CHO-K1 cells, HTS. Muscarinic acetylcholine receptor M1 (Homo sapiens), P11229. CHO-K1 hM1, agonist mode; 0% DMSO, 100% acetylcholine EC100. activation, % at 3 µM. hit rate 0.33% among 360,000. AID 588814, 2011;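 active means activation above the run's mean compound activation plus 3 SD, cut at about 16% in these data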;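 further: peak over basal fluorescence ratio within a 140 s kinetic read after compound addition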
Target sequence (P11229 whole entry, looked up): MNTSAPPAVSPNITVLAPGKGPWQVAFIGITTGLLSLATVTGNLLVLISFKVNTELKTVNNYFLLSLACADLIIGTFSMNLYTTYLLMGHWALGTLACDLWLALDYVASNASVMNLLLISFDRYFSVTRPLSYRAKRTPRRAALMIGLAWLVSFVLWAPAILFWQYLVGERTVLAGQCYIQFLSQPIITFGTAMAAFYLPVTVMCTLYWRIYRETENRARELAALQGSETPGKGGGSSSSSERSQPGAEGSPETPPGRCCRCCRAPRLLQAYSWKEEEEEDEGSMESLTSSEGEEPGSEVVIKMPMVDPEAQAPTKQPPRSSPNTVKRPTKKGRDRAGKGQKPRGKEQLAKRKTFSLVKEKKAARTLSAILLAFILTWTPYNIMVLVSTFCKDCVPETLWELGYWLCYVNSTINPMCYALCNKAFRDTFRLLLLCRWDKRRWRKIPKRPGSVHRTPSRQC
CHO-K1 Ca ag = counter-screen for M1 agonists: effect in parental CHO-K1 cells | Fluo-8 calcium fluorescence; scaled to maximal ATP response, vehicle zero | activation, % at 3 µM | hit rate 0.48% among 360,000; in the data active means activation above about 15%;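 further: untransfected CHO-K1 host cells lacking M1 receptor as counterscreen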
CHRM1 PAM = human M1 muscarinic receptor positive allosteric modulators, primary screen, CHO-K1 cells, Fluo-8 calcium fluorescence, 1536-well; CHO-K1 hM1, ACh EC20; 0% = ACh EC20, 100% = maximal ACh; hit rate 0.088% among 360,000; activation, % at 3 µM; AID 588819, 2011; Muscarinic acetylcholine receptor M1 (Homo sapiens), P11229; in the data active means activation above about 19%, passing the limit was not always enough
CHO-K1 Ca PAM = nonselective calcium activators in parental CHO-K1 cells, primary screen, counter-screen for M1 PAM project, cell-based, Fluo-8 calcium fluorescence, full deck, 1536-well; ATP EC20; 0% at ATP EC20, 100% at ATP max; activation, % at 3 µM; hit rate 0.02% among 360,000;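 active means activation above the run cutoff, the mean activation of all test compounds plus 3 SD, cut at about 40% in these data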;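 further: peak over basal fluorescence ratio in a 140 s read after ATP addition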
CHO-K1 Ca antag = M1 antagonist counterscreen hit in parental CHO-K1 cells | inhibition, % at 3 µM | hit rate 0.6% among 360,000 | ATP-induced calcium, Fluo-8 fluorescence;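 active means inhibition above a per-plate cutoff, the plate's mean sample inhibition plus 3 SD, cut at about 24% in these data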;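 further: 0% = DMSO plus EC80 ATP and 100% = DMSO alone without ATP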
CHRM1 antagonist = human M1 muscarinic receptor antagonists, primary screen, CHO-K1 cells, Fluo-8 calcium fluorescence, 1536-well. AID 588852, 2011. hit rate 1.3% among 360,000. Muscarinic acetylcholine receptor M1 (Homo sapiens), P11229. inhibition, % at 3 µM. CHO-K1 hM1, ACh EC80 antagonist;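 active means percent inhibition above its own plate's cutoff, namely the mean of that plate's compound wells plus 3 SD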;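 further: peak over basal fluorescence ratio during 140 s after agonist addition; 0% = ACh EC80 plus DMSO and 100% = DMSO alone without agonist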
Starred values were filed as active, the others as inactive. Hits are enriched below; roughly 2.4% of the tested compounds scored in any of these assays.

SMILES	CHRM1 agonist	CHO-K1 Ca ag	CHRM1 PAM	CHO-K1 Ca PAM	CHO-K1 Ca antag	CHRM1 antagonist
O=C(Nc1ccc(CN2CCOCC2)cc1)c1ccc(-c2cccc(Cl)c2)o1	-1	4	1	22	-5	2
Cc1cc(C)c[n+](CC(=O)c2ccc(NC(=O)c3ccccc3)cc2)c1	-5	0	6	7	-13	-5
COc1ccccc1CCNC(=O)Cn1ccc2cc(S(=O)(=O)N3CCC(C)CC3)ccc21	-3	3	0	4	-8	-6
O=C(c1ccc(F)cc1)C1CCN(Cc2ccccc2)CC1	-5	16*	-8	4	7	14
COc1ccc(-c2n[nH]c(C)c2-c2ccc(Cl)cc2)c(O)c1	-2	0	5	2	0	-10
COC(=O)c1ccc(OC(=O)CCc2cc(OC)c(OC)c(OC)c2)cc1	0	16*	10	16	-15	-4
COc1ccc(CNC(=O)c2cc(S(=O)(=O)N3CCCCC3)ccc2N2CCOCC2)cc1OC	-3	-1	12	-19	5	-10
CCOC(=O)C1=CCC(c2cccc(C)c2)N(S(=O)(=O)c2ccc(C)cc2)C1 (stereo not given)	-3	1	-7	11	8	15
CCCC(=O)N(Cc1cc(=O)[nH]c2ccccc12)c1ccc(C)cc1	1	2	-28	22	-4	57*
Cc1nnc(C)c2c(C)n(Cc3ccc4c(c3)OCO4)c(C)c12	-6	0	-12	-8	24*	14
CN(C)S(=O)(=O)c1ccc2c(c1)nc(CCC(=O)O)n2C	-5	0	4	5	4	-2
CC[C@@]1(C(=O)OC)N[C@H](CN(C)C(=O)Nc2ccc(OC)cc2)[C@@H]2C(=O)N(C)C(=O)[C@@H]21	-2	0	17	7	-7	-15
CCN(CC)c1ccc(/C=C/C(=O)c2ccc(Br)cc2)cc1	171*	111*	-24	-4	73*	79*
COc1ccc(N2C(=O)CSC23C(=O)N2CCCc4cccc3c42)cc1 (stereo not given)	-6	1	-26	9	-7	85*
Cc1cccc(CNC(=O)C2CCC(=O)N(CCCc3ccccc3)C2)c1 (stereo not given)	-5	1	5	8	0	-8
COC(=O)c1ccc(OCC(=O)c2ccccc2)cc1	-3	1	-8	12	-13	12
O=C(NCCCCCCNC(=O)c1ccccc1O)c1ccccc1O	-1	19*	-23	-9	1	32*
COc1cccc(N2CCN(c3ccc4nnc(CCC(=O)Nc5ccc(C)cn5)n4n3)CC2)c1	-4	2	-4	-22	2	8
Clc1ccc(C(c2ccccc2)N2CCNCC2)cc1 (stereo not given)	0	1	-10	18	-15	23
COc1ccc(NC(=O)COc2ccccc2C(=O)NCC(c2ccccc2)N(C)C)cc1Cl (stereo not given)	-8	3	-31	-7	-3	73*
Cc1ccc(S(=O)(=O)N2CCOC2CNC(=O)C(=O)NCCCN2CCOCC2)cc1 (stereo not given)	-1	0	23*	-15	-5	-29
COc1cc(/C=C/CNC[C@H]2O[C@@H](n3cc(C)c(=O)[nH]c3=O)C[C@@H]2O)ccc1O	-1	0	-4	-1	6	1
Cc1cc(/C=N/n2cnnc2)c(C)n1-c1ccc(OCc2ccc(Cl)cc2)cc1	0	9	-15	4	24*	38
COc1ccc(OCC(=O)Nc2ccc3c(c2)nc(CCN2CCCCC2)n3C)cc1	-5	0	-1	20	-5	2
CCc1ccc(S(=O)(=O)c2ccc(-n3nc(C)cc3N)cc2)cc1	-4	0	-8	4	6	11
SMILES	CHRM1 agonist	CHO-K1 Ca ag	CHRM1 PAM	CHO-K1 Ca PAM	CHO-K1 Ca antag	CHRM1 antagonist
O=C(c1ccco1)N1CCN(CC2CC3C=CC2C3)CC1 (stereo not given)	-5	1	-12	7	-1	29*
COC(=O)c1ccc(NC(=O)c2cccc(NC(=O)c3ccccc3)c2)cc1	-1	1	1	-4	-1	-4
CN(C)NC(=O)C12CCC(C)(C(=O)O1)C2(C)C (stereo not given)	-5	-1	-6	-11	10	7
CC(=O)Nc1ccc(/C=N/N2C(=O)NC(C)(c3ccc(OC(F)F)cc3)C2=O)cc1 (stereo not given)	27*	6	-1	11	-10	12
CCCNC(=O)C(Cc1ccc(I)cc1)NC(=O)c1ccc(C#N)cc1 (stereo not given)	-3	0	-6	-9	1	17
CCOc1c2ccc(C(=O)NCc3ccc4c(c3)OCO4)cc2nn1CCOC	-5	0	8	20	-12	-6
COc1ccc(CNC(=O)C(c2ccc(C)cc2)N(Cc2cccs2)C(=O)c2ccc3c(c2)OCCO3)cc1 (stereo not given)	3	7	-12	-5	5	18
Cc1c(Cl)cccc1NC(=O)[C@@H](NC(=O)c1ccccc1Cl)C(C)C	-8	0	2	-14	24*	1
CN(Cc1ccccc1)C1CCN(Cc2ccccc2[N+](=O)[O-])CC1	-8	1	-27	-3	6	90*
CCc1c(O)nc(SCC(=O)Nc2ccccc2)n(-c2ccccc2C)c1=O	6	0	29*	6	-1	-28
CC1CCCC(C)N1C(=O)c1ccc(S(=O)(=O)NCc2ccco2)cc1 (stereo not given)	0	19*	2	19	-6	-2
N#C/C(=N\Nc1cccc(Cl)c1)C(=O)c1ccccc1	5	5	-3	-3	29*	15
COC(=O)Cc1ccc(OC2(C)CCN(Cc3ccccc3)C2)cc1 (stereo not given)	-6	1	-26	16	-10	53*
CCCN(C(=O)CSCc1ccccc1C)c1c(N)n(Cc2ccccc2)c(=O)[nH]c1=O	5	1	26*	11	-12	-27
CC1CCN(C(=O)CSc2nc(C(C)C)nc3c2c(=O)n(C)c(=O)n3C)CC1	-5	3	-1	-19	-7	4
CC1CCCN(c2ccc(C(=O)OCn3nnc4ccccc4c3=O)cc2[N+](=O)[O-])C1 (stereo not given)	-8	0	-6	20	-10	6
O=S(=O)(c1cccs1)N1CCN(CC(O)COc2cc(Cl)ccc2Cl)CC1 (stereo not given)	7	9	-13	3	23	23*
CC(Nc1nc(-c2cccnc2)nc2ccccc12)c1ccccc1 (stereo not given)	-5	17*	-4	13	7	-6
CC(=O)Nc1ccc(NC(=O)COc2cccc3c2OC(C)(C)C3)cc1	-2	1	10	15	-11	-5
Cn1cc(CNC(=O)c2cc(-c3ccccc3)nc3ccc(Br)cc23)cn1	-8	3	-10	14	-7	9
